The record followed here is PubChem BioAssay (Tox21).

Records with an inconclusive call do not appear. Activity calls are given as the source filed them. Unless noted, calls follow the shape of the dose curve; as a rule, active = well fitted curve in the direction sought with a large enough effect in the repeat runs; inconclusive = weak or mixed curves; inactive = no such curve, though single readings can be large; an effect the other way counts as inactive or inconclusive.

Assay [1] can be described thus: qHTS assay to identify small molecule that activate the aryl hydrocarbon receptor (AhR) signaling pathway - cell viability counter screen (AID 743086).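 Also: HepG2 liver cells carrying the AhR DRE luciferase reporter; series mostly up to about 70 µM; nearly all actives have a fitted effect of over 45% in size.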 The procedure, abridged:
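HepG2-AhR-luc (HG2L7.5c1) cells, 4000/well, were preincubated 5 h at 37C, exposed to compound in qHTS format for 24 hr at 37C, then given CellTiter-Fluor for 30 min; viability was read as fluorescence in the reporter wells.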
Background: In qHTS, concentration-response curves come from the screen itself.

Assay [2] concerns the target Peroxisome proliferator-activated receptor gamma (Homo sapiens) (UniProt P37231). The experiment in a line: qHTS assay to identify small molecule agonists of the peroxisome proliferator-activated receptor gamma (PPARg) signaling pathway (AID 743094; active = well fitted activation curve with a large enough effect in the signal ratio in the repeat runs, not every such curve was filed as active; the % refers to the signal ratio). The procedure, abridged:
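Cells from the PPARg UAS-bla HEK293H line are plated and incubated 5 h at 37C. Compounds in DMSO are pinned in and left 17 h at 37C. LiveBLAzer B/G substrate is then added for 1 h at room temperature before fluorescence is measured.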

Assay [3] in a line: qHTS assay to identify small molecule antagonists of the peroxisome proliferator-activated receptor gamma (PPARg) signaling pathway - cell viability counter screen (AID 743194). Also: nearly all actives have a fitted effect of over 55% in size. The conditions noted are these: Potency: co-treated with 50 nM rosiglitazone. The procedure, abridged:
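PPARg-UAS-bla HEK293H cells were plated, rested 5 h at 37 C, then treated with compounds plus rosiglitazone (50 nM final) for 17 h at 37 C; viability was then read by CellTiter-Glo luminescence after 30 min at room temperature.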

A short description of assay [4]: qHTS assay for small molecule agonists of the antioxidant response element (ARE) signaling pathway (AID 743202; active = well fitted activation curve with a large enough effect in the signal ratio in the repeat runs, not every such curve was filed as active; the % refers to the signal ratio; also: potency is read from the fitted curve at half-maximal effect). Put shortly:
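Steps: seed ARE-bla HepG2 cells (2,000/well); incubate 5 h at 37 C; add compounds by pin tool; incubate 16 h at 37 C; add FRET substrate; read fluorescence after 2 h at RT.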

Assay [5] is described as follows: qHTS assay for small molecule agonists of the antioxidant response element (ARE) signaling pathway - cell viability counter screen (AID 743203; calls by dose curve; also: nearly all actives have a fitted effect of over 55% in size). The procedure, abridged:
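Cytotoxicity was tested in parallel with the ARE reporter screen. ARE-bla HepG2 cells were exposed to compounds for 16 hrs, and viability was taken from CellTiter-Glo luminescence.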

Assay [6] can be described thus: qHTS assay for small molecule activators of the heat shock response signaling pathway (AID 743210; active = well fitted activation curve with a large enough effect in the signal ratio in the repeat runs, with a control signal flat, not every such curve was filed as active; the % refers to the signal ratio;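 also: HeLa cells with beta-lactamase reporter driven by heat shock elements; series mostly up to about 63 µM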). Put shortly:
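Activation of heat shock element-controlled beta-lactamase expression is measured in HeLa cells by LiveBLAzer FRET fluorescence, with compound exposure lasting 5 h at 37 C and substrate loading 2.5 h at room temperature.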

Assay [7] in a line: qHTS assay to identify small molecule agonists of the peroxisome proliferator-activated receptor delta (PPARd) signaling pathway - cell viability counter screen (AID 743211). Also: nearly all actives have a fitted effect of over 55% in size. The procedure, abridged: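 In the same wells used for beta-lactamase reporter measurement, cytotoxicity is scored by CellTiter-Glo. HEK293H PPARd-bla cells receive compound for 17 h at 37C following a 5 h settling period.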

The nature of assay [8]: qHTS assay to identify small molecule antagonists of the peroxisome proliferator-activated receptor delta (PPARd) signaling pathway - cell viability counter screen (AID 743213). Also: nearly all actives have a fitted effect of over 50% in size. The procedure, abridged:
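Agonist-stimulated (L165041, 300 nM final) HEK293H PPARd UAS-bla cells are exposed to compounds for 17 h at 37 C, and ATP-based luminescence (CellTiter-Glo) from the same wells reports cytotoxicity.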

The target of assay [9] is Bile acid receptor (Homo sapiens) (UniProt Q96RI1). The experiment in a line: qHTS assay to identify small molecule antagonists of the farnesoid-X-receptor (FXR) signaling pathway (AID 743217; active = well fitted inhibition curve with a large enough effect in the signal ratio in the repeat runs, not every such curve was filed as active; the % refers to the signal ratio). Put shortly:
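Cells carrying a UAS-driven beta-lactamase reporter (GeneBLAzer FXR-UAS-bla HEK 293T) were plated and rested 5 h at 37 °C. Compounds in DMSO were added alongside chenodeoxycholic acid agonist at 50 uM final and left 16 h at 37 °C before FRET substrate readout.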

The target is the same in assay [10]. In words: qHTS assay to identify small molecule agonists of the farnesoid-X-receptor (FXR) signaling pathway (AID 743220; active = well fitted activation curve with a large enough effect in the signal ratio in the repeat runs, not every such curve was filed as active; the % refers to the signal ratio). The procedure, abridged:
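FXR-UAS-bla HEK 293T cells carrying a UAS-driven beta-lactamase reporter were plated for 5 h at 37C/5% CO2, then exposed to DMSO-dissolved Tox21 10K compounds for 16 h at 37C. A LiveBLAzer B/G FRET substrate was loaded for 2 h at room temperature before fluorescence reading.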

Assay [11] in a line: qHTS assay to identify small molecule antagonists of the farnesoid-X-receptor (FXR) signaling pathway - cell viability counter screen (AID 743221; active = well fitted cell-killing curve with a large enough effect in the repeat runs, not every such curve was filed as active; also: nearly all actives have a fitted effect of over 50% in size). Put shortly: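 Here viability was scored by luminescence after CellTiter-Glo addition to wells already read for beta-lactamase. Prior treatment: compound plus CDCA (50 uM final), 16 h, 37 C, HEK 293T FXR-bla cells.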
Assay [12] deals with Vitamin D3 receptor (Homo sapiens) (UniProt P11473). The experiment in a line: qHTS assay to identify small molecule agonists of the vitamin D receptor (VDR) signaling pathway (AID 743222; calls by dose curve). Put shortly:
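Cells carrying a VDR-driven beta-lactamase reporter are seeded at 2,000 per well and rested 4 h. Compounds in DMSO are added for 16 h at 37C, and FRET substrate fluorescence is measured after 2 h at room temperature.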

Assay [13] shares this target. In words: qHTS assay to identify small molecule antagonists of the vitamin D receptor (VDR) signaling pathway (AID 743223; active = well fitted inhibition curve with a large enough effect in the signal ratio in the repeat runs, not every such curve was filed as active; the % refers to the signal ratio). Put shortly:
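Inhibition of agonist-driven VDR signalling is scored in VDR-bla cells: 3 nM final 1alpha,25-dihydroxyvitamin D3 plus compound, 16 h at 37C, then beta-lactamase detection by FRET substrate fluorescence after 2 h.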

Assay [14] can be described thus: qHTS assay to identify small molecule agonists of the vitamin D receptor (VDR) signaling pathway - cell viability counter screen (AID 743224). Also: series mostly up to about 63 µM; nearly all actives have a fitted effect of over 50% in size. The procedure, abridged: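 Cells: VDR-bla, 2,000/well, settled 4 h. Treatment: compounds in DMSO, 16 h, 37C/5% CO2. Readout: CellTiter-Glo luminescence after 30 min RT.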
A short description of assay [15]: qHTS assay for small molecule activators of the heat shock response signaling pathway - cell viability counter screen (AID 743209). Also: nearly all actives have a fitted effect of over 50% in size. Put shortly: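 Cytotoxicity counter screen run in parallel with the HSE beta-lactamase reporter, using the same wells. HeLa HSE-bla cells received compound for 5 h at 37 C; ATP-based CellTiter-Glo luminescence was measured after 30 min at room temperature.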

In assay [16] the target is Peroxisome proliferator-activated receptor delta (Homo sapiens) (UniProt Q03181). In words: qHTS assay to identify small molecule agonists of the peroxisome proliferator-activated receptor delta (PPARd) signaling pathway (AID 743212; calls by dose curve). The procedure, abridged: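 Cells expressing a UAS-driven beta-lactamase reporter (PPARd-bla HEK293H) were given test compounds after a 5 h settle and kept at 37 C. Reporter activity was then measured as FRET fluorescence using LiveBLAzer B/G substrate.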

For assay [17] the target is unchanged. In words: qHTS assay to identify small molecule antagonists of the peroxisome proliferator-activated receptor delta (PPARd) signaling pathway (AID 743215; active = well fitted inhibition curve with a large enough effect in the signal ratio in the repeat runs, not every such curve was filed as active; the % refers to the signal ratio; also: series mostly up to about 62 µM). The procedure, abridged: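 Cells: HEK293H with a UAS-driven beta-lactamase reporter responsive to PPARd. Compounds were co-added with L165041 (300 nM, final) and incubated 17 h at 37 C before a 2 h room-temperature FRET substrate step and fluorescence reading.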

Assay [18] in a line: qHTS assay to identify small molecule agonists of the farnesoid-X-receptor (FXR) signaling pathway - cell viability counter screen (AID 743218). Also: nearly all actives have a fitted effect of over 45% in size. Put shortly:
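Cells were seeded, left 5 h at 37 C and 5% CO2, then dosed with compound in DMSO for 16 h. After the beta-lactamase FRET read, CellTiter-Glo was added and luminescence measured 30 min later.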

Assay [19] addresses Peroxisome proliferator-activated receptor gamma (Homo sapiens) (UniProt P37231). In words: qHTS assay to identify small molecule antagonists of the peroxisome proliferator-activated receptor gamma (PPARg) signaling pathway (AID 743191; calls by dose curve; also: series mostly up to about 63 µM; nearly all actives have a fitted effect of over 30% in size). Put shortly:
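GeneBLAzer PPARg UAS-bla HEK293H cells carrying a UAS-driven beta-lactamase reporter were plated at 3000 cells/well, preincubated 5 h at 37C, then given compound for 17 h at 37C; LiveBLAzer B/G FRET substrate was read after 1 h at room temperature.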

Chain of Vitamin D3 receptor (Homo sapiens) (P11473 whole entry, looked up): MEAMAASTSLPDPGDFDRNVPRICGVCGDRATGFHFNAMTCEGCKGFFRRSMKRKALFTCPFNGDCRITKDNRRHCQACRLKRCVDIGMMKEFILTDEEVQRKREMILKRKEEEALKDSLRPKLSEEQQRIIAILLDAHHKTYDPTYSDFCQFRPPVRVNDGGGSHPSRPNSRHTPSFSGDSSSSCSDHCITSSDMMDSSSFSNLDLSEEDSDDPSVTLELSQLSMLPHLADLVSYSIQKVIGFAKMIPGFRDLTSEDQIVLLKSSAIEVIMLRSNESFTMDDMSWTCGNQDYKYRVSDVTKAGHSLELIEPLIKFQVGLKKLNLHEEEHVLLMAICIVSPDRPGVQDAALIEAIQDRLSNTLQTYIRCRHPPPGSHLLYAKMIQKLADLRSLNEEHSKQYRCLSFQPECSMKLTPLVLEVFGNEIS
Chain of Peroxisome proliferator-activated receptor gamma (Homo sapiens) (P37231 whole entry, looked up): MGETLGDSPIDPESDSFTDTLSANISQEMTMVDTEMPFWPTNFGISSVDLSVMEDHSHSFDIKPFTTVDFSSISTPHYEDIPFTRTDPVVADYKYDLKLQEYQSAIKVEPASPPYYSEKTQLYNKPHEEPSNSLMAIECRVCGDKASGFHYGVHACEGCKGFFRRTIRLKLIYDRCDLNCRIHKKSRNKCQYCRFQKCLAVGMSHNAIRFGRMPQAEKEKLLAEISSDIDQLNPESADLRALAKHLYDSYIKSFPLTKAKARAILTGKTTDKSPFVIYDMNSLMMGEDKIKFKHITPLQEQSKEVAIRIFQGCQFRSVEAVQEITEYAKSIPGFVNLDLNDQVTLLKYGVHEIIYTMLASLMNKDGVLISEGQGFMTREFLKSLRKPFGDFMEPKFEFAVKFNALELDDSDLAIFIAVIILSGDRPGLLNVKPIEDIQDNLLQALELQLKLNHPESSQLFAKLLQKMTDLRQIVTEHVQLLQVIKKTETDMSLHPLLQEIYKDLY
Chain of Bile acid receptor (Homo sapiens) (Q96RI1 whole entry, looked up): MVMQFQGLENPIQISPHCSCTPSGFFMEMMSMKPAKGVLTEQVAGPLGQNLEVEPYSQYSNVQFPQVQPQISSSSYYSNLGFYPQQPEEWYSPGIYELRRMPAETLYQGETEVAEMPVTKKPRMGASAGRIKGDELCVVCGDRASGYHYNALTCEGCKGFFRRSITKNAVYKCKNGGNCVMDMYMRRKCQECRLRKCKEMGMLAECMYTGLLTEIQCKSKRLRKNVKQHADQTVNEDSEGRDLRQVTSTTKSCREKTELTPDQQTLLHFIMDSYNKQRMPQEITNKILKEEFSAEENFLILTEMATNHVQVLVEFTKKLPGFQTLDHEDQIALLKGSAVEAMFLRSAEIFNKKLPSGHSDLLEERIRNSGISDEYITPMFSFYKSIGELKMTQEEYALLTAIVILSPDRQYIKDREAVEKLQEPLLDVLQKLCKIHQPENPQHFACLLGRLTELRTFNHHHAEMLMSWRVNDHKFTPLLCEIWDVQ
Chain of Peroxisome proliferator-activated receptor delta (Homo sapiens) (Q03181 whole entry, looked up): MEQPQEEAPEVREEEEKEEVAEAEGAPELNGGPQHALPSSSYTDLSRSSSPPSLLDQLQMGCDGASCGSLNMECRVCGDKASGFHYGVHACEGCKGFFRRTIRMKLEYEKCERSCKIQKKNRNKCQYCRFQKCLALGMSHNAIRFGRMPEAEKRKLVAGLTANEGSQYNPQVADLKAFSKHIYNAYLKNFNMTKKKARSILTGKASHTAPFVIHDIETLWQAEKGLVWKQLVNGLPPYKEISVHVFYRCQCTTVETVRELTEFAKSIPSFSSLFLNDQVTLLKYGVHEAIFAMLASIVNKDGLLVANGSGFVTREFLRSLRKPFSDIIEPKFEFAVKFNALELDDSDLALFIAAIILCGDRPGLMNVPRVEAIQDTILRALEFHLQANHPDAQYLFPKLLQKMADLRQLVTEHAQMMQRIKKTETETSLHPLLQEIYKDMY

Consider `C/C(=N\NC(=O)Nc1cc(F)cc(F)c1)c1ncccc1C(=O)O`, for which the Potency result in [1], in assay [3], in [4], in [5], in [6] and in assay [7] was “inactive” in each case. For the same molecule, the Potency result in assay [8], in assay [11] and in assay [14] was “inactive” in each case. Moreover, the call in [2], in assay [9], in assay [10], in assay [12] and in [13] was inactive.
Consider `COC[C@@H](NC(C)=O)C(=O)NCc1ccccc1`, for which the Potency entry in assay [3], in assay [5], in assay [15], in [6], in assay [7] and in assay [8] was “inactive” each time. Also, the Potency entry in assay [17], in [18], in assay [11] and in assay [14] was “inactive” each time. In addition, the molecule was classed as inactive in [16] and in [12].
In the case of `CCN1CCCC1CNC(=O)C(O)(c1ccccc1)c1ccccc1` (stereo not drawn), the Potency entry in [19], in [3], in assay [5], in assay [15], in assay [6] and in [7] was “inactive” throughout. The Potency result in assay [8], in assay [18], in [11] and in [14] was “inactive” throughout. Besides, the call in assay [9], in [10], in assay [12] and in assay [13] was inactive.
As for `c1ccc2c(c1)CCNC2`, the Potency result in assay [1], in assay [19], in assay [3], in [4], in assay [5] and in assay [15] was “inactive” throughout. Also, the Potency entry in assay [6], in [7], in [8], in assay [17], in assay [18] and in [11] was “inactive” in each case. In addition, the Potency result in assay [14] is “inactive”. For the same molecule, the result in assay [16], in [12] and in assay [13] was inactive.
Turning to `CC(C)(N)Cc1ccccc1Cl`, the Potency result in [3], in assay [15], in assay [6], in assay [7], in [8] and in assay [17] was “inactive” each time. Also, the Potency result in [18], in assay [11] and in assay [14] was “inactive” each time. The molecule was classed as inactive in assay [16], in assay [9], in assay [10] and in assay [13].
As for `C1CN2CCC1CC2`, the Potency result in assay [19], in assay [3], in [4], in assay [15], in assay [6] and in assay [7] was “inactive” each time. The Potency entry in assay [8], in assay [18] and in assay [11] was “inactive” each time. The outcome in assay [16], in [9] and in assay [10] was inactive.
Regarding `Cc1ccc(-c2nc3ccc(C)cn3c2CC(=O)N(C)C)cc1`, the Potency entry in [1], in [19], in assay [3], in [4], in assay [5] and in assay [15] was “inactive” in each case. In addition, the Potency entry in assay [6], in assay [7], in assay [8], in assay [11] and in [14] was “inactive” each time. In addition, the molecule was called inactive in assay [2] and in [13].
Consider `CCC(C)C(C)(COC(N)=O)COC(N)=O` (stereo not drawn), for which the Potency result in assay [3], in [4], in [5], in assay [15], in [6] and in assay [7] was “inactive” throughout. In addition, the Potency entry in assay [8], in [18] and in [11] was “inactive” throughout.
`Clc1nc(Cl)nc(Nc2ccccc2Cl)n1`: the Potency entry in assay [1], in assay [5], in assay [15], in assay [6], in [7] and in assay [8] was “inactive” each time. The Potency result in assay [18], in assay [11] and in assay [14] was “inactive” in each case. Moreover, the call in assay [2], in assay [16] and in assay [12] was inactive.
For `CCCOC(=O)c1cncn1C(C)c1ccccc1` (stereo not drawn), the Potency result in assay [19], in assay [3], in assay [4], in assay [5], in assay [15] and in [6] was “inactive” in each case. For the same molecule, the Potency entry in [7], in assay [8], in assay [18] and in [11] was “inactive” throughout. Moreover, the molecule was classed as inactive in [16].
For the molecule `O=CCCl`, the Potency result in assay [1], in assay [19], in assay [3], in [4], in [5] and in assay [15] was “inactive” throughout. Also, the Potency result in assay [6], in [7], in assay [8], in [18], in assay [11] and in [14] was “inactive” each time. Moreover, the molecule was classed as inactive in assay [2], in [12] and in assay [13].
Take `CCCOC(=O)Cc1ccc(OCC(=O)N(CC)CC)c(OC)c1`: the Potency result in assay [1], in assay [19], in assay [3], in assay [4], in [5] and in assay [15] was “inactive” each time. Further, the Potency result in [6], in assay [7], in [18], in assay [11] and in assay [14] was “inactive” throughout. The outcome in assay [2], in [9] and in assay [10] was inactive.
With `CN1COCN(Cc2cnc(Cl)s2)/C1=N\[N+](=O)[O-]`, the Potency result in assay [1], in assay [3], in assay [4], in assay [15], in assay [6] and in assay [7] was “inactive” in each case. In addition, the Potency entry in assay [17], in [18], in assay [11] and in [14] was “inactive” each time. Moreover, the molecule was classed as inactive in assay [2], in [16], in assay [9], in [10], in assay [12] and in [13].
As to `CNC(=O)O/N=C(/CSC)C(C)(C)C`, the Potency entry in assay [1], in [19], in assay [3], in assay [4], in assay [5] and in assay [6] was “inactive” in each case. The Potency entry in assay [7], in assay [8], in assay [18], in [11] and in assay [14] was “inactive” throughout. Besides, the molecule was called inactive in assay [2], in assay [12] and in assay [13].
With `O=[N+]([O-])c1cccc(CCl)c1`, the Potency result in [1], in [3], in assay [5], in assay [15], in assay [6] and in assay [7] was “inactive” each time. Also, the Potency result in assay [8], in assay [18], in assay [11] and in assay [14] was “inactive” in each case. The Potency in assay [4] was 31.3 µM (active). Besides, the molecule was called inactive in assay [12] and in assay [13].
